From PubChem
PostGolgi yeast: growth inhibition of a yeast mutant, post-Golgi transport screen; 98,000 tested, 0.9% active; inhibition, % at 10 µM; AID 739; post-Golgi transport phenotypic cell assay;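 note: yeast cells grown in 1536-well plates; yeast grown about 18 h at 30C before absorbance read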
CYP2C9 activ: increases human cytochrome P450 2C9 activity. activation factor at 5 µM. 96,000 tested, 1.4% active. recombinant CYP2C9, luciferin-H conversion, luminescence; stronger effect = higher value; factor 1 = untreated enzyme, 0 = blocked. P11712. AID 1024;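 active = activation factor of 2 or more for CYP2C9 at a 5 µM dose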;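 note: 0 = sulfaphenazole-blocked wells and 1 = vehicle-only wells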
Target sequence (P11712 whole entry, looked up): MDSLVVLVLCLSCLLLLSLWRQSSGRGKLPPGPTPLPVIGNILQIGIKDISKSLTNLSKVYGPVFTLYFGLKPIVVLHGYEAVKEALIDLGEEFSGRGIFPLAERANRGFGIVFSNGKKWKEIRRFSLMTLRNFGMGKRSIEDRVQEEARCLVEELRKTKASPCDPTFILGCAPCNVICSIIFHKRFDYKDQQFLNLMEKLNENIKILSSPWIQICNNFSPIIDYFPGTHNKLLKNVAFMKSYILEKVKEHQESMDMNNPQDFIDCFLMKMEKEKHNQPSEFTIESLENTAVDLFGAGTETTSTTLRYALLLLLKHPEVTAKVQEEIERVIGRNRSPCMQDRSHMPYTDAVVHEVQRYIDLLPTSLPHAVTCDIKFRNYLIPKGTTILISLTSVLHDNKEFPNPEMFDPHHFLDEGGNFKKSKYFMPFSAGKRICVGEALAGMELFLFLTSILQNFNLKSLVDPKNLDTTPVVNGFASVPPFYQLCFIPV
CYP2C9 inhib: blocks human cytochrome P450 2C9 | 96,000 tested, 20% active | CYP2C9 Supersomes, luciferin-H conversion, luminescence | inhibition, % at 5 µM;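 active = blocking of liver enzyme CYP2C9 beyond about 50% at 5 µM, limit read from the data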
CYP2C19 inhib: human CYP2C19 inhibition; P33261; CYP2C19 Supersomes, luciferin-H EGE luminescence, 30 min; inhibition, % at 5 µM; 96,000 tested, 21% active;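 active = CYP2C19 inhibition above a set limit at 5 µM in the primary screen, cut at about 50% in these data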;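 note: plate controls were negative control wells for no effect and 2.5 mM tranylcypromine positive control for full effect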
PostGolgi ctrl: inhibits growth of the yeast control strain; inhibition, % at 10 µM; 98,000 tested, 5% active; efflux-deficient yeast background strain, growth absorbance A615, 16 h
CYP2C19 act: activators of human cytochrome P450 2C19; recombinant CYP2C19, luciferin-H EGE luminescence; stronger effect = higher value; 0 = fully inhibited enzyme, 1 = untreated enzyme; activation factor at 5 µM; 96,000 tested, under 10 active; AID 1025;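 active = activation factor of at least 2 at 5 µM in the primary screen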;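 note: 0 = wells with 2.5 mM tranylcypromine and 1 = vehicle-only wells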
Starred values were filed as active, the others as inactive; · = not tested or not shown. Only a sample is shown. Cut-off read from the data, not from the text of the source, unless noted: active = inhibition above about 30%; inactive = the rest.

SMILES | PostGolgi yeast | CYP2C9 activ | CYP2C9 inhib | CYP2C19 inhib | PostGolgi ctrl | CYP2C19 act
CCCCNC(=O)c1onc(CSc2ccc(OC)cc2)c1C(=O)O | -1.3 | 0.2 | 79.8* | -11.7 | 18.0 | 1.1
COc1ccc(C2(O)CCN(Cc3nnnn3Cc3ccc(F)cc3)CC2)cc1 | 20.7 | 1 | -1.7 | -7.5 | -3.4 | 1.1
c1ccc(Cc2nn3c(COc4ccccc4)nnc3s2)cc1 | -1.5 | 0.7 | 32.4 | 66.2* | 20.5 | 0.3
O=S(=O)(NC1CCCCCCC1)c1cccs1 | 4.4 | 0.5 | 49.3 | 53.7* | 9.4 | 0.5
COCCCNC(=O)Cn1nnc(-c2ccc(NC(=O)c3ccc(F)cc3)cc2)n1 | 6.4 | 0.7 | 30.5 | 25.8 | 3.8 | 0.7
O=C(OCCCCN1C(=O)c2ccccc2C1=O)c1ccc(Br)o1 | -6.1 | 0.4 | 55.1* | 49.3 | 4.0 | 0.5
c1ccc(-c2nc(-n3nc4ccccc4n3)nc3ccccc23)cc1 | 9.9 | 0.6 | 41.8 | 19.0 | 77.7* | 0.8
CCOC(=O)C(O)(C1C(=O)CC(C)(C)CC1=O)C(F)(F)F (stereo not drawn) | -8.0 | 0.1 | 93.3* | -0.2 | 6.4 | 1
CCCCN(C)CCNC(=O)c1ccc2c(c1)NC(=O)C(N1CCCCC1)S2 (stereo not drawn) | 5.3 | 0.9 | 5.0 | -9.0 | 13.4 | 1.1
CCOC(=O)N1CCN(C(=O)c2oc3ccc(S(=O)(=O)N4CCCCC4)cc3c2C)CC1 | 0.5 | 0.7 | 25.7 | 14.8 | 3.8 | 0.9
Cc1c(Cl)cccc1-c1ccc(/C=N/n2cnnc2)o1 | 0.0 | 0.3 | 70.9* | 87.8* | 27.6 | 0.1
Cc1cc(Nc2cc(C)on2)n2ncnc2n1 | -1.0 | 1 | -1.0 | -27.6 | -1.1 | 1.3
C=CCn1c(SCC(=O)Nc2cccc(OC)c2)nnc1-c1cccnc1 | -2.2 | 0.6 | 42.2 | 37.4 | 2.2 | 0.6
Cn1cc(S(=O)(=O)N2CCN(C(=O)c3ccco3)CC2)c(=O)n(C)c1=O | -2.4 | 1.2 | -21.6 | -14.7 | 8.1 | 1.1
CCCn1cc(SCC(=O)NCc2ccc3c(c2)OCO3)c2ccccc21 | 2.0 | 0.6 | 41.9 | 28.5 | 16.2 | 0.7
CC1CCCC(C)N1C(=O)c1cc(-c2ccc(Cl)c(Cl)c2)on1 (stereo not drawn) | -1.0 | 1.2 | -24.7 | 3.5 | 20.7 | 1
Cc1ccc(CSc2nnnn2C)cc1 | 1.0 | 0.9 | 12.2 | 74.4* | 4.0 | 0.3
Nc1nc2ccc(C(=O)Nc3ccccc3)cc2s1 | 18.0 | 1 | 4.3 | 15.9 | 3.0 | 0.8
CC(=O)c1ccc(NC(=S)N2C(C)CCCC2C)cc1 (stereo not drawn) | 0.5 | 1 | -4.6 | -10.6 | -4.8 | 1.1
CCOC(=O)c1cc2occc2n1CC(=O)Nc1ccc(OC)cc1OC | 0.3 | 0.6 | 37.3 | 37.3 | 13.1 | 0.6
CCOC(=O)N1CCN(CC(=O)Nc2cc3c(cc2C(C)=O)OCO3)CC1 | -10.4 | 0.2 | 79.6* | 15.1 | 1.0 | 0.8
CC(C)NC(=O)Cn1nnc(-c2ccc(Cl)cc2)n1 | 4.8 | 1 | 2.9 | 24.9 | 19.8 | 0.8
COCCN1CCn2c(nc3cc(NC(=O)c4ccc(OC)cc4)ccc32)C1 | 3.6 | 0.7 | 30.8 | 15.2 | 14.6 | 0.8
CCOC(=O)/C(C#N)=C/c1ccc(-c2ccsc2C(=O)OC)o1 | -4.0 | 0.6 | 35.1 | 32.9 | 12.9 | 0.7
O=C(N/N=C/c1ccc(Sc2nc3ccccc3s2)c([N+](=O)[O-])c1)c1ccccn1 | 1.5 | 1 | 2.3 | -1.9 | -2.2 | 1
SMILES | PostGolgi yeast | CYP2C9 activ | CYP2C9 inhib | CYP2C19 inhib | PostGolgi ctrl | CYP2C19 act
Cc1cc(C)nc(N2CCC(C(=O)Nc3cccc(C(F)(F)F)c3)CC2)n1 | 1.8 | 1.3 | -34.2 | 31.7 | 23.2 | 0.7
CC(=O)NN1C(=O)/C(=C\c2ccc(C)cc2)SC1=S | 0.8 | 1 | -2.6 | 52.3* | 7.4 | 0.5
O=C(Nc1nnc(C2CCCC2)s1)C1CCN(S(=O)(=O)c2ccc(Cl)cc2)CC1 | -1.3 | · | · | · | 4.2 | ·
Cc1onc(-c2c(F)cccc2Cl)c1C(=O)OCC(=O)NC(c1ccccc1)c1ccccc1 | -7.4 | 0.2 | 83.5* | 30.2 | 9.3 | 0.7
O=C(CCn1c(=S)[nH]c2ccccc2c1=O)NCC1CCCO1 (stereo not drawn) | 7.8 | 1.2 | -20.3 | 4.0 | 0.3 | 1
O=C(NCCc1ccncc1)C(F)(F)F | 20.7 | 1.1 | -5.8 | -1.2 | 13.5 | 1
CCc1nnc(NC(=O)Cc2ccc(OCc3c(C)noc3C)cc2)s1 | -4.0 | 0.7 | 30.1 | 0.4 | 24.1 | 1
Cc1[nH]c(=O)[nH]c(=O)c1/C=N/NC(=O)[C@@H](NC(=O)OC(C)(C)C)C(C)C | -35.7 | 1 | 2.2 | -5.2 | 12.7 | 1.1
Cc1sc2ncn(CC(=O)OC(C)C(=O)NC(C)(C)C)c(=O)c2c1C (stereo not drawn) | 0.8 | 0.7 | 27.0 | 67.0* | 10.1 | 0.3
CCN1CCN(Cc2nc3c(c(=O)n(C)c(=O)n3C)n2Cc2ccccc2Cl)CC1 | 3.3 | 1 | -4.5 | 2.7 | 31.3* | 1
Oc1c(C(c2cccs2)N2CCOCC2)sc2ncnn12 (stereo not drawn) | -1.4 | 1.2 | -24.5 | -7.8 | -2.7 | 1.1
COc1ccc(NC(=O)CN(C)S(=O)(=O)c2cccs2)cc1 | 8.4 | 0.5 | 48.8 | 44.3 | 1.2 | 0.6
Cc1ccc(F)cc1NC(=O)Cc1ncc(C(F)(F)F)cc1Cl | 5.0 | 0.9 | 7.3 | 50.9* | 12.2 | 0.5
C=CCNC(=S)Nc1sc2c(c1C(=O)OCC)CC(C(C)C)OC2 (stereo not drawn) | -17.1 | 0.9 | 8.8 | 15.3 | 16.3 | 0.8
N#CC1=C(N)Oc2n[nH]c(-c3ccccc3)c2C1c1cccc(OC(=O)N2CCOCC2)c1 (stereo not drawn) | 0.0 | 0.4 | 56.8* | 18.8 | 5.8 | 0.8
COc1cc(C(=O)NCCC(=O)NCCN2CCCCCC2)cc(OC)c1OC | 0.2 | 1.2 | -17.4 | -13.7 | 8.4 | 1.1
Cc1ccc(/C(O)=C2\C(=O)C(=O)N(CC(C)O)C2c2ccc(N(C)C)cc2)cc1 (stereo not drawn) | -0.2 | 1.1 | -6.2 | 18.4 | 0.2 | 0.8
CCCC(=O)Nc1nc(-c2ccc3c(c2)CCN3S(C)(=O)=O)cs1 | -17.1 | 0.8 | 16.1 | 32.2 | 5.3 | 0.7
O=C(c1ccccc1F)N(Cc1ccc2c(c1)OCO2)Cc1cc2cc3c(cc2n2nnnc12)OCO3 | -1.3 | 0.5 | 50.3* | 77.7* | 20.7 | 0.2
Cc1ccc(-c2csc(C3C(N)=NC(S)=C(C#N)C34CCCCC4)n2)cc1 (stereo not drawn) | 5.8 | 0.1 | 88.6* | 49.6 | 2.8 | 0.5
CC(C)Oc1cccc(-c2cc(C(=O)N3CCN(c4ncccn4)CC3)c3ccccc3n2)c1 | -7.7 | 0.2 | 84.1* | 29.1 | 23.9 | 0.7
CC1CCOC2(O1)C(=O)N(CN1CCN(c3ccccc3F)CC1)c1ccccc12 (stereo not drawn) | -3.1 | 1.2 | -16.1 | 0.0 | -0.8 | 1
COc1cccc(OCc2nc3ncc(Br)cc3[nH]2)c1 | 4.7 | 0.6 | 35.4 | 53.6* | 2.0 | 0.5
CCOC(=O)c1ccccc1NC(=O)c1nc2nccc(C)n2n1 | 3.1 | 0.8 | 23.3 | -4.5 | 40.1* | 1
